Where “and” joins values, the source holds several entries; their conditions need not be identical. Equal entries are not always repeated. About 2,000 (36%) of roughly 5,500 compounds were called active. Another 18% or so got no clear call; they are omitted. Cut-off read from the data, not from the text of the source: active = normalized growth mostly below about 0.91 (no sharp cut-off); inconclusive = no clear call, values can overlap the other calls; inactive = mostly above about 0.92. Some of the results follow.
Assay: chemical genetic growth profiling, strain panel (AID 1159580);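 note: tested at 20 µM; growth read once vehicle control cultures reached saturation at 30 °C; 1 = growth at the plate median or of vehicle wells; lower values mean less growth of the strain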
Conditions: growth OD

Measured: normalized growth

CNC1(C)C2CCC(C2)C1(C)C (stereo unspecified)
active: S. cerevisiae deletion strains, locus YOR231W, strain MKK1, stronger effect = lower value 0.824
inactive: S. cerevisiae deletion strains, locus YJR075W, strain HOC1, stronger effect = lower value 1 and 1.01 | S. cerevisiae deletion strains, locus YKL009W, strain mrt4, stronger effect = lower value 1.03 | S. cerevisiae deletion strains, locus YKL068W, stronger effect = lower value 0.989 | S. cerevisiae deletion strains, locus YKL085W, strain MDH1 (second series), stronger effect = lower value 1.02 | S. cerevisiae deletion strains, locus YKL085W, strain MDH1, stronger effect = lower value 1.02 | S. cerevisiae deletion strains, locus YKL160W, strain elf1, stronger effect = lower value 0.97 | S. cerevisiae deletion strains, locus YKL190W, strain CNB1, stronger effect = lower value 0.977 | S. cerevisiae deletion strains, locus YKR001C, strain vps1, stronger effect = lower value 0.997 | S. cerevisiae deletion strains, locus YKR026C, strain gcn3, stronger effect = lower value 1 | S. cerevisiae deletion strains, locus YKR091W, strain srl3, stronger effect = lower value 1 | S. cerevisiae deletion strains, locus YLL001W, strain dnm1, stronger effect = lower value 0.948 | S. cerevisiae deletion strains, locus YLL026W, stronger effect = lower value 0.996 | S. cerevisiae deletion strains, locus YLL041C, strain sdh2, stronger effect = lower value 0.988 | S. cerevisiae deletion strains, locus YLR027C, strain aat2, stronger effect = lower value 0.996 | S. cerevisiae deletion strains, locus YLR039C, strain RIC1, stronger effect = lower value 0.959 | S. cerevisiae deletion strains, locus YLR058C, strain SHM2, stronger effect = lower value 0.979 | S. cerevisiae deletion strains, locus YLR102C, strain apc9, stronger effect = lower value 0.981 | S. cerevisiae deletion strains, locus YLR113W, strain HOG1, stronger effect = lower value 0.934 | S. cerevisiae deletion strains, locus YLR221C, strain rsa3, stronger effect = lower value 0.976 | S. cerevisiae deletion strains, locus YLR258W, strain gsy2, stronger effect = lower value 1.02 | S. cerevisiae deletion strains, locus YLR262C, strain YPT6 (second series), stronger effect = lower value 1 | S. cerevisiae deletion strains, locus YLR262C, strain YPT6, stronger effect = lower value 0.934 | S. cerevisiae deletion strains, locus YLR268W, strain sec22, stronger effect = lower value 0.965 | S. cerevisiae deletion strains, locus YLR320W, strain mms22, stronger effect = lower value 0.982 | S. cerevisiae deletion strains, locus YLR330W, strain CHS5, stronger effect = lower value 0.987 | S. cerevisiae deletion strains, locus YLR342W, strain FKS1 (second series), stronger effect = lower value 1.08 | S. cerevisiae deletion strains, locus YLR342W, strain FKS1, stronger effect = lower value 0.99 | S. cerevisiae deletion strains, locus YLR357W, strain rsc2, stronger effect = lower value 0.987 | S. cerevisiae deletion strains, locus YLR370C, strain arc18, stronger effect = lower value 0.989 | S. cerevisiae deletion strains, locus YLR371W, strain rom2, stronger effect = lower value 1.01 | S. cerevisiae deletion strains, locus YLR384C, strain iki3, stronger effect = lower value 1 | S. cerevisiae deletion strains, locus YLR418C, strain cdc73, stronger effect = lower value 0.909 | S. cerevisiae deletion strains, locus YML016C, strain PPZ1, stronger effect = lower value 0.993 | S. cerevisiae deletion strains, locus YML032C, strain rad52, stronger effect = lower value 1.03 | S. cerevisiae deletion strains, locus YML120C, strain ndi1, stronger effect = lower value 0.979 | S. cerevisiae deletion strains, locus YML124C, strain tub3, stronger effect = lower value 0.995 | S. cerevisiae deletion strains, locus YMR058W, strain fet3, stronger effect = lower value 0.995 | S. cerevisiae deletion strains, locus YMR078C, strain ctf18, stronger effect = lower value 0.999 | S. cerevisiae deletion strains, locus YMR125W, strain sto1, stronger effect = lower value 0.987 | S. cerevisiae deletion strains, locus YMR129W, stronger effect = lower value 0.998 | S. cerevisiae deletion strains, locus YMR205C, strain PFK2, stronger effect = lower value 0.983 | S. cerevisiae deletion strains, locus YMR223W, strain ubp8, stronger effect = lower value 1.04 | S. cerevisiae deletion strains, locus YMR231W, strain pep5, stronger effect = lower value 0.998 | S. cerevisiae deletion strains, locus YMR263W, strain SAP30, stronger effect = lower value 0.966 and 1 | S. cerevisiae deletion strains, locus YMR307W, strain GAS1, stronger effect = lower value 1.06 | S. cerevisiae deletion strains, locus YNL067W, strain RPL9B, stronger effect = lower value 0.976 | S. cerevisiae deletion strains, locus YNL071W, strain lat1, stronger effect = lower value 0.993 | S. cerevisiae deletion strains, locus YNL128W, strain TEP1, stronger effect = lower value 0.946 and 1.02 | S. cerevisiae deletion strains, locus YNL153C, strain GIM3, stronger effect = lower value 0.962 | S. cerevisiae deletion strains, locus YNL175C, strain NOP13, stronger effect = lower value 0.998 | S. cerevisiae deletion strains, locus YNL183C, strain NPR1, stronger effect = lower value 0.971 | S. cerevisiae deletion strains, locus YNL197C, strain WHI3, stronger effect = lower value 1.02 | S. cerevisiae deletion strains, locus YNL209W, strain ssb2, stronger effect = lower value 0.992 | S. cerevisiae deletion strains, locus YNL224C, strain SQS1, stronger effect = lower value 1.01 | S. cerevisiae deletion strains, locus YNL233W, strain BNI4, stronger effect = lower value 0.98 | S. cerevisiae deletion strains, locus YNL248C, strain rpa49, stronger effect = lower value 0.982 | S. cerevisiae deletion strains, locus YNL250W, strain rad50, stronger effect = lower value 0.995 | S. cerevisiae deletion strains, locus YNL271C, strain bni1, stronger effect = lower value 0.996 | S. cerevisiae deletion strains, locus YNL298W, strain CLA4, stronger effect = lower value 0.99 | S. cerevisiae deletion strains, locus YNL307C, strain MCK1, stronger effect = lower value 0.999 | S. cerevisiae deletion strains, locus YNL322C, strain KRE1 (second series), stronger effect = lower value 1 | S. cerevisiae deletion strains, locus YNL322C, strain KRE1, stronger effect = lower value 0.978 | S. cerevisiae deletion strains, locus YNR049C, strain mso1, stronger effect = lower value 0.996 | S. cerevisiae deletion strains, locus YNR052C, strain pop2, stronger effect = lower value 0.992 | S. cerevisiae deletion strains, locus YOL006C, strain TOP1, stronger effect = lower value 0.951 | S. cerevisiae deletion strains, locus YOL012C, strain htz1 0.652 | S. cerevisiae deletion strains, locus YOL147C, strain pex11, stronger effect = lower value 0.996 | S. cerevisiae deletion strains, locus YOR001W, strain rrp6, stronger effect = lower value 0.964 | S. cerevisiae deletion strains, locus YOR061W, strain CKA2, stronger effect = lower value 0.958 | S. cerevisiae deletion strains, locus YOR069W, strain VPS5, stronger effect = lower value 0.993 | S. cerevisiae deletion strains, locus YOR070C, strain gyp1, stronger effect = lower value 0.997 | S. cerevisiae deletion strains, locus YOR080W, strain dia2, stronger effect = lower value 0.999 | S. cerevisiae deletion strains, locus YOR083W, strain WHI5 (second series), stronger effect = lower value 1.01 | S. cerevisiae deletion strains, locus YOR083W, strain WHI5, stronger effect = lower value 0.978 | S. cerevisiae deletion strains, locus YOR106W, strain vam3, stronger effect = lower value 0.987 | S. cerevisiae deletion strains, locus YOR136W, strain idh2, stronger effect = lower value 1.01 | S. cerevisiae deletion strains, locus YOR144C, strain elg1, stronger effect = lower value 0.99 | S. cerevisiae deletion strains, locus YOR184W, strain ser1, stronger effect = lower value 1.05 | S. cerevisiae deletion strains, locus YOR265W, strain rbl2, stronger effect = lower value 0.989 | S. cerevisiae deletion strains, locus YOR270C, strain vph1, stronger effect = lower value 0.991 | S. cerevisiae deletion strains, locus YOR290C, strain snf2, stronger effect = lower value 0.958 | S. cerevisiae deletion strains, locus YOR316C, strain cot1, stronger effect = lower value 0.985 | S. cerevisiae deletion strains, locus YPL051W, strain arl3, stronger effect = lower value 0.999 | S. cerevisiae deletion strains, locus YPL055C, strain LGE1, stronger effect = lower value 0.935 | S. cerevisiae deletion strains, locus YPL078C, strain atp4, stronger effect = lower value 0.983 | S. cerevisiae deletion strains, locus YPL106C, strain sse1, stronger effect = lower value 0.979 | S. cerevisiae deletion strains, locus YPL240C, strain hsp82, stronger effect = lower value 0.989 | S. cerevisiae deletion strains, locus YPL241C, strain CIN2, stronger effect = lower value 1 | S. cerevisiae deletion strains, locus YPL256C, strain CLN2, stronger effect = lower value 0.946 | S. cerevisiae deletion strains, locus YPR119W, strain clb2, stronger effect = lower value 0.993 | S. cerevisiae deletion strains, locus YPR141C, strain kar3, stronger effect = lower value 0.968 | S. cerevisiae deletion strains, locus YPR163C, strain tif3, stronger effect = lower value 0.991 | S. cerevisiae deletion strains, locus YPR167C, strain met16, stronger effect = lower value 0.983 | S. cerevisiae deletion strains, strain wtn01, stronger effect = lower value 0.974 | S. cerevisiae strains, strain wild type, stronger effect = lower value 0.991

Reference: PubChem BioAssay AID1159580 (chemical genetic matrix, 2015)
